# Measurements published in PubChem BioAssay.
# A number with no mark means an inactive call. Where a call stands in place of a potency, no number is given. For some assays here: Potency and affinity values are given separately. Activity calls are given as the source filed them. Unless noted, how the calls were made is not given here.
# Tests used:
# [1] = antimalarial activity against Dd2 strain (AID 2302;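 active means growth inhibition above 50% at the single 2 µM test dose, taken to imply half-maximal potency below 2 µM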); settings: P. falciparum Dd2 in RBCs, LDH growth readout, 72 h; at 2 µM; stronger effect = higher value
# [2] = human hepatoma cell viability loss – ATP luminescence, cytotoxicity control for P. falciparum antimalarial project, primary screen (AID 2303;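 active means inhibition above 50%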); settings: HepG2 viability, 24-48 h, at 10 µM, stronger effect = higher value
# [3] = target: L-lactate dehydrogenase (Plasmodium falciparum (isolate CDC / Honduras)) (UniProt Q27743); assay: PfLDH activity inhibition – cell lysate, 3D7 strain, counter-screen for P. falciparum growth inhibition project (AID 2304); settings: P. falciparum 3D7 crude extract, LDH APAD/NBT absorbance; at 2 µM; stronger effect = higher value
# [4] = inhibition of 3D7 malaria parasite growth – strain 3D7 (AID 2306); settings: P. falciparum 3D7 erythrocytic growth, LDH absorbance, 72 h; at 2 µM; stronger effect = higher value
# [5] = target: Calcium-dependent protein kinase 1 (Plasmodium falciparum (isolate 3D7)) (UniProt P62344); assay: PfCDPK1 kinase inhibitors, biochemical, TCAMS library (AID 1159585; cut-off not given, nearly all actives have IC50 up to about 0.98 µM;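 further: inhibitors leave more ATP so luminescence rises with inhibition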); settings: recombinant PfCDPK1, Kinase-Glo ATP depletion luminescence
# [6] = target: Plasmodium falciparum protein kinase 6 (PK6, PF3D7_1337100) (UniProt Q8IDW1); assay: PfPK6 kinase inhibitors, biochemical, TCAMS library (AID 1159586); settings: recombinant PfPK6, Kinase-Glo ATP depletion luminescence
# [7] = target: Protein kinase 7 (PK7), Plasmodium falciparum 3D7 (PF3D7_0213400) (UniProt Q7YTF7); assay: inhibition of Plasmodium PK7 catalytic activity – biochemical, TCAMS antimalarial set, Kinase-Glo luminescence (AID 1159587); settings: recombinant PfPK7, Kinase-Glo ATP depletion luminescence
# [8] = target: Calcium-dependent protein kinase 4 (Plasmodium falciparum (isolate 3D7)) (UniProt Q8IBS5); assay: PfCDPK4 kinase inhibitors, biochemical, TCAMS library (AID 1159588; cut-off not given, nearly all actives have IC50 up to about 0.91 µM); settings: recombinant PfCDPK4, Kinase-Glo ATP depletion luminescence
# Sequence of Calcium-dependent protein kinase 4 (Plasmodium falciparum (isolate 3D7)) (Q8IBS5 whole entry, looked up): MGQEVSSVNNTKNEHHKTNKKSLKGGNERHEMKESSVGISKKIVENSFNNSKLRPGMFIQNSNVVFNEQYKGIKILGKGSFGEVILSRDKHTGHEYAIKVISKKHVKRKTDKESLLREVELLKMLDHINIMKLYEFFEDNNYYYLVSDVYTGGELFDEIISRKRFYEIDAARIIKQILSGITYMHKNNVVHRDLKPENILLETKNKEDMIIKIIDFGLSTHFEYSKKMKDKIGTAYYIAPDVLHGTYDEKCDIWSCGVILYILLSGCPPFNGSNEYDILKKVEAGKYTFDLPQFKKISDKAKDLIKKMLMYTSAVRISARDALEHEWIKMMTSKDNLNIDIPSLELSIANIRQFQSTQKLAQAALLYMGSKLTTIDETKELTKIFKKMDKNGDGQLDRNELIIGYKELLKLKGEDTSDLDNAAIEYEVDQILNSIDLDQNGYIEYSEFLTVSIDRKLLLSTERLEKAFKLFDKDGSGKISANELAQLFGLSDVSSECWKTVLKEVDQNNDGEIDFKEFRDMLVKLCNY
# Sequence of Plasmodium falciparum protein kinase 6 (PK6, PF3D7_1337100) (Q8IDW1 1-305): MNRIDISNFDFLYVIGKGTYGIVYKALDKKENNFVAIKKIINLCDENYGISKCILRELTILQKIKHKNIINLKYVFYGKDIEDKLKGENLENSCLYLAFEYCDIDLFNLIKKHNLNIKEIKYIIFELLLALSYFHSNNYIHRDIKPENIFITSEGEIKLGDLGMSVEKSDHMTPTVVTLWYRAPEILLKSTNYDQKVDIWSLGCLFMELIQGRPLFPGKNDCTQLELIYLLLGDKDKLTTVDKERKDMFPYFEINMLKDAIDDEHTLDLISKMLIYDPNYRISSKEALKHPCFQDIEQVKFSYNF
# Sequence of Calcium-dependent protein kinase 1 (Plasmodium falciparum (isolate 3D7)) (P62344 whole entry, looked up): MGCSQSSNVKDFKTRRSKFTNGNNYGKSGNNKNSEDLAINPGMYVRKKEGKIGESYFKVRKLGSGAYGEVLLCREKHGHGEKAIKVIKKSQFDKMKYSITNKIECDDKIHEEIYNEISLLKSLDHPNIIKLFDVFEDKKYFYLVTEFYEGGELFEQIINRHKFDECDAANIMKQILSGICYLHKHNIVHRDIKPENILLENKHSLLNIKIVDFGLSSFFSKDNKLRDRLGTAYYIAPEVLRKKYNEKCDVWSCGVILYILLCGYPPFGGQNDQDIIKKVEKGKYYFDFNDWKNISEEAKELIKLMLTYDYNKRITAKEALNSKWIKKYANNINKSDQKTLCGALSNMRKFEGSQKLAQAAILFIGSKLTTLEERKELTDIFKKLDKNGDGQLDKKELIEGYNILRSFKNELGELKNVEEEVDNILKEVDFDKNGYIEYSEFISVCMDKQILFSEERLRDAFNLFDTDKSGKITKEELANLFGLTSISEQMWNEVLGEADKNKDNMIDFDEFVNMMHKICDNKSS
# Sequence of Protein kinase 7 (PK7), Plasmodium falciparum 3D7 (PF3D7_0213400) (Q7YTF7 1-343): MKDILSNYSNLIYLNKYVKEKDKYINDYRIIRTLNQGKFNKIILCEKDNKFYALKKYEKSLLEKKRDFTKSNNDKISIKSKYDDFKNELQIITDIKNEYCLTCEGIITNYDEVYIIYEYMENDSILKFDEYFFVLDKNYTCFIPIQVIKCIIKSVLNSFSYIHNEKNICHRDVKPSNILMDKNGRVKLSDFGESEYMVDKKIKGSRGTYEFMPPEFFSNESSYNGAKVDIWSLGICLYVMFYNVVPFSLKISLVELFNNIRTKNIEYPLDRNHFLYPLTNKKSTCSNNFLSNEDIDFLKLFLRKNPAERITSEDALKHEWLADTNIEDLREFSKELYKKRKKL
# Sequence of L-lactate dehydrogenase (Plasmodium falciparum (isolate CDC / Honduras)) (Q27743 whole entry, looked up): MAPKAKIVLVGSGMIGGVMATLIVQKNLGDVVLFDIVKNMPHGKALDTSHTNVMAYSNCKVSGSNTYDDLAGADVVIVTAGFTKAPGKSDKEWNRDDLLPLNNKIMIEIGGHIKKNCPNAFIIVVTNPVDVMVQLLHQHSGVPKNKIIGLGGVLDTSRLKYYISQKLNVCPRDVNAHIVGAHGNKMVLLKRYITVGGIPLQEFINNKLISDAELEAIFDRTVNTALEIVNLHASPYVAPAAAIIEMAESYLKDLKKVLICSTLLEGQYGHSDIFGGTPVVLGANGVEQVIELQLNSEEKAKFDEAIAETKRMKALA
Compound,growth inhibition [1],inhibition [2],inhibition [3] [%],growth inhibition [4],outcome [5],outcome [6],outcome [7],outcome [8]
CN(C)CCOc1cc(NC(=O)Nc2ccc(-c3ccncc3)c3ccccc23)ccc1I,46%,35%,-3,97% (active),inactive,inactive,inactive,inactive
c1cc2nc(CCc3nc4ccc(C5=N[C@H]6CCCC[C@H]6N5)cc4[nH]3)[nH]c2cc1C1=N[C@@H]2CCCC[C@@H]2N1,96% (active),3%,-2,93% (active),inactive,inactive,inactive,inactive
Cc1nn(-c2ccnc3cc(Cl)ccc23)c(C)c1C(=O)NCc1cc(Cl)cc(Cl)c1,53% (active),-10%,-1,97% (active),inactive,inactive,inactive,inactive
Oc1ccc2c(c1NCC1CCCCC1)CCCC2,99% (active),11%,0,99% (active),inactive,inactive,inactive,inactive
COc1ccc(C(=O)NC(c2ccc(Cl)cc2Cl)c2cc(Cl)c3cccnc3c2O)cc1 (stereo not given),48%,46%,2,84% (active),inactive,inactive,inactive,inactive
COc1cccc(-c2nn(C)c3sc(C(=O)Nc4cccnc4)cc23)c1,34%,1%,-2,86% (active),inactive,inactive,inactive,inactive
C=CCn1c(Sc2ccc(C#N)c([N+](=O)[O-])c2)nnc1-c1ccc(OC)cc1,74% (active),-5%,0,96% (active),inactive,inactive,inactive,inactive
CC(=O)Nc1nc(C(=O)Nc2ccc(-c3ccc(-c4nc5ccccc5[nH]4)cc3)cc2)cs1,53% (active),38%,-5,100% (active),inactive,inactive,inactive,inactive
Clc1ccc(-n2cnc3c(Nc4ccc(Oc5ccccc5)cc4)ncnc32)cc1Cl,65% (active),4%,0,99% (active),inactive,inactive,inactive,inactive
CC(C)(CNC(=O)C1CCN(CC2CCCCC2)CC1)c1nc(-c2ccc(Cl)c(O)c2)c(-c2ccncc2)[nH]1,31%,-6%,-3,98% (active),inactive,inactive,inactive,inactive
O=C(NOCCOc1ccccc1)c1ccccc1,0%,0%,-1,98% (active),inactive,inactive,inactive,inactive
COc1ccc2ccc(OC)c(CNCCCCCCNCc3c(OC)ccc4ccc(OC)cc34)c2c1,32%,100% (active),-6,101% (active),inactive,inactive,inactive,inactive
CC(=O)Nc1ccc(CN2CCC(NC(=O)c3ccc(-c4ccc(N(C)C)cc4)s3)CC2)cc1,57% (active),20%,-1,100% (active),inactive,inactive,inactive,inactive
COc1ccc(-c2cccc(NC(=O)c3ccc(Cl)cc3)c2)cc1CN1CCCN(C)CC1,95% (active),29%,-8,101% (active),inactive,inactive,inactive,inactive
CCc1ccc(OCCCON2C(N)=NC(N)=NC2(C)C)cc1,95% (active),64% (active),-8,95% (active),inactive,inactive,inactive,inactive
COc1ccc(-c2cccc(CNC3CCN(C)CC3)c2)cc1S(=O)(=O)NCc1ccccc1,22%,18%,-5,90% (active),inactive,inactive,inactive,inactive
O=S1(=O)C=C(c2ccccc2)CC1,44%,57% (active),-1,97% (active),inactive,inactive,inactive,inactive
N#Cc1cncc(-c2nc3c(N4CCCC(N)C4)cccc3n2CCNCc2ccccc2)c1 (stereo not given),1%,8%,-1,101% (active),inactive,inactive,inactive,inactive
Cc1ccc(C)c(Sc2ccc(NC(=O)CN3CCN(C(=O)c4ccco4)CC3)cc2)c1,93% (active),28%,1,96% (active),inactive,inactive,inactive,inactive
N#Cc1cccc(CN2CCCN(c3ccc(NC(=O)c4cccs4)cc3)CC2)c1,95% (active),-2%,-2,96% (active),inactive,inactive,inactive,inactive

Compound,growth inhibition [1],inhibition [2],inhibition [3] [%],growth inhibition [4],outcome [5],outcome [6],outcome [7],outcome [8]
CN1CCCC(CN2CCN(Cc3ccc(-c4ccc(-c5nc6ccc(F)cc6[nH]5)cc4)cc3)CC2)C1 (stereo not given),98% (active),90% (active),-1,100% (active),inactive,inactive,inactive,inactive
Fc1ccc(CNc2nc(-c3ccc(F)c(C(F)(F)F)c3)n(-c3cccc(C(F)(F)F)c3)n2)cc1,80% (active),0%,-1,95% (active),inactive,inactive,inactive,inactive
COc1ccc(CNCc2ccc(F)cc2)cc1-c1ccc(S(=O)(=O)NCCN2CCCC2)cc1,25%,38%,0,91% (active),inactive,inactive,inactive,inactive
CC=Cc1cc(Cc2cnc(N)nc2N)cc(CCC)c1OC,1%,16%,5,97% (active),inactive,inactive,inactive,inactive
COc1ccc(OC)c2c1CCN(CCN1CCC(C(=O)Nc3ccc(C(=O)Nc4ccc(Cl)cc4)cc3)CC1)C2,100% (active),25%,-2,100% (active),inactive,inactive,inactive,inactive
Cc1csc2nc(-c3ccccn3)nc(Nc3ccc4ncsc4c3)c12,91% (active),-3%,3,85% (active),inactive,inactive,inactive,inactive
O=C(CN1CCC2(CCC1=O)CC(=O)c1ccccc1O2)NCCN1CCOCC1 (stereo not given),-4%,6%,-4,101% (active),inactive,inactive,inactive,inactive
CCN(CC)CCc1ccc2c(=O)cc(CCc3cccc(F)c3F)n(CC(=O)N(C)Cc3ccc(-c4ccc(C(F)(F)F)cc4)cc3)c2c1,45%,98% (active),1,97% (active),inactive,inactive,inactive,inactive
COc1ccc2nccc(N3CCC(CCNCc4ccc5c(n4)NC(=O)CS5)CC3)c2c1,86% (active),55% (active),-1,101% (active),inactive,inactive,inactive,inactive
O=C(O)c1cc(C(F)(F)F)co1,19%,-4%,1,96% (active),inactive,inactive,inactive,inactive
COCCOc1cccc(CN2CCC(c3cc4nc(C)cc(C(F)(F)F)n4n3)C2)c1 (stereo not given),74% (active),25%,2,85% (active),inactive,inactive,inactive,inactive
N#CCCN1CCN(Cc2cccc(-c3ccc(-c4nc5ccc(F)cc5[nH]4)cc3)c2)CC1,35%,18%,-2,100% (active),inactive,inactive,inactive,inactive
Cc1[nH]nc2cc(F)c(-c3cc(OC[C@@H](N)Cc4ccccc4)cnc3-c3ccoc3)cc12,15%,22%,6,95% (active),inactive,inactive,inactive,inactive
O=C(/C=C/c1ccc(Cl)c(Cl)c1)NCCCCCN1CCCN(C(=O)Nc2cc(Cl)nc(Cl)c2)CC1,3%,8%,-1,103% (active),inactive,inactive,inactive,inactive
Cc1cccc2[nH]c(-c3cccc(-c4ccc(CNCCNC(=O)c5ccnn5C)cc4)c3)nc12,100% (active),21%,-2,102% (active),inactive,inactive,inactive,inactive
CCCCNc1nc(NCCCC)c2c(C)c(Cc3ccccc3)c(NCCCC)nc2n1,84% (active),69% (active),-10,95% (active),inactive,inactive,inactive,inactive
CCC/C=C/c1c(CNCCCNc2cc(=O)c3ccccc3[nH]2)sc(CC)c1Br,71% (active),8%,-1,88% (active),inactive,inactive,inactive,inactive
COc1ccccc1C1CCN(C2CCC(NC(=O)/C=C/c3cc(F)cc(C(F)(F)F)c3)CC2)CC1 (stereo not given),57% (active),92% (active),-1,98% (active),inactive,inactive,inactive,inactive
COc1cc(OC)cc(C(=O)Nc2cccc(-c3cn4ccc(C)cc4n3)c2)c1,45%,4%,0,86% (active),inactive,inactive,inactive,inactive
N#Cc1ccc2c(c1)CCN(CCC1CCC(NC(=O)Nc3cnc4ccccc4c3)CC1)C2 (stereo not given),9%,14%,6,93% (active),inactive,inactive,inactive,inactive
